Measured values from PubChem BioAssay (EPA / NIEHS).
Results filed as inconclusive are left out. Activity calls are given as the source filed them. How the source made its calls: active means hit-call score of the fitted dose curve at least 0.9, where 1 is the maximum; inconclusive means response in the unintended direction; inactive means score below 0.9.

Assay: ACEA_AR_agonist_AUC_viability: ACEA Biosciences xCELLigence Real-Time Cell Analysis on Androgen Receptor Agonism for Viability (AID 2283775);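 on AC50: viability read 80 hours after compound addition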
Experimental: ACEA_AR_agonist is a cell-based, single-readout assay that uses 22Rv1, a human prostate cancer cell line, with measurements taken at 80 hours after chemical dosing in a 384-well plate, although TO5 and TO6 (mc0.srcf) used a 96-well plate. Differences in plate size can be ignored given data normalization.ACEA_AR_80hr is one of two assay component(s) measured or calculated from the ACEA_AR assay. It is designed to make measurements of real-time cell-growth kinetics, a form of growth reporter, as detected with electrical impedance signals by Real-Time Cell Electrode Sensor (RT-CES) technology.Data from the assay component ACEA_AR_AUC_viability was analyzed in the positive analysis fitting direction relative to DMSO as the negative control and baseline of activity. Using a type of growth reporter, loss-of-signal activity can be used to understand changes in the viability. Furthermore, this assay endpoint can be referred to as a secondary readout, because this assay has produced multiple assay endpoints where this one serves a viability function. To generalize the intended target to other relatable targets, this assay endpoint is annotated to the cell cycle intended target family, where the subfamily is cytotoxicity.
The xCELLigence system Multi-E-Plate stations were used to measure the time-dependent response to chemicals. Each compound was tested in an eight-point, 1:4 serial dilution series starting at a maximum final concentration of 100 uM. A maximum starting concentration of 0.5% DMSO was present in the 100 uM chemical samples and was diluted along with the test article dilution series. The screen was performed in biological duplicate using two separate, 96-well, E-Plates 96 for each dilution series (n = 2). Positive controls (MG132 and testosterone) and a negative control (assay media) were tested in quadruplicate on each testing plate. Then, 0.5% and 0.125% DMSO were tested in duplicates in each plate to serve as solvent controls for the 2 highest concentrations of testing compounds: 100 uM and 25 uM. Reference compounds were tested with 8 concentrations with 1:5 serial dilutions. All screening was carried out by ACEA Biosciences, Inc. (San Diego, CA). 22Rv1 cells purchased from ATCC were maintained in media supplemented with 10% fetal bovine serum (FBS). Before screening, 22Rv1 cells were preconditioned in assay medium. Cells were then detached and seeded in E-Plates 96 in assay medium. After overnight monitoring of growth once every hour, compounds were added to […] cells and remained in the medium until the end of the experiment. Cellular responses were then recorded once every 5 min for the first 5 h, and once every hour for an additional 100 h.

Row | SMILES | outcome | AC50
1 | O=C(O)c1cccc(C(=O)O)c1 | inactive | –
2 | Nc1ccn([C@@H]2O[C@H](CO)[C@@H](O)[C@@H]2O)c(=O)n1 | – | 1.22 µM (active)
3 | OCc1ccccc1 | inactive | –
4 | COc1cc2c(c(OC)c1OC)-c1ccc(OC)c(=O)cc1[C@@H](NC(C)=O)CC2 | – | 0.00303 µM (active)
5 | CC[C@H](C)C(=O)O[C@H]1C[C@H](O)C=C2C=C[C@H](C)[C@H](CC[C@@H](O)C[C@@H](O)CC(=O)O)[C@H]21 | inactive | –
6 | CCn1nc(C)c2c1C(=O)NCC(c1ccc(O)cc1)=N2 | – | 25.8 µM (active)
7 | O=C(O)c1ccc2c(c1)nc(C(=O)NC1CCN(C3CC3)CC1)n2Cc1cc(-c2ccc(Cl)s2)on1 | – | 18.6 µM (active)
8 | CCCCCCCC/C=C\CCCCCCCC(=O)OC[C@@H](O)[C@H]1OC[C@H](O)[C@H]1O | inactive | –
9 | CCOc1ccc2[nH]cc(C(=O)NCc3ccccc3)c(=O)c2n1 | – | 26.1 µM (active)
10 | O=c1[nH]cnc2c1ncn2[C@H]1CC[C@@H](CO)O1 | inactive | –
11 | Cn1c(=O)c2[nH]cnc2n(C)c1=O | inactive | –
12 | C=CCc1cc(S(=O)(=O)c2ccc(O)c(CC=C)c2)ccc1O | – | 24.3 µM (active)
13 | c1ccc2ncccc2c1 | inactive | –
14 | OC(CCl)CCl | inactive | –
15 | CNC(C)=O | inactive | –
16 | c1ccc2cc3ccccc3cc2c1 | inactive | –
17 | CCCCCCCCCCCCCCCCOS(=O)(=O)O | – | 38.3 µM (active)
18 | CCCC(CCC)C(=O)O | inactive | –
19 | CCCCCCCCCCCCCCO | – | 50 µM (active)
20 | CCCc1ccccc1 | inactive | –

Row | SMILES | outcome | AC50
21 | CCc1cccc(CC)c1N | – | 50 µM (active)
22 | OCCNCCO | inactive | –
23 | CC(C)CC(C)O (stereo not given) | inactive | –
24 | CC(C)c1nnc2ccc(-c3ocnc3-c3cc(F)ccc3F)cn12 | – | 66.8 µM (active)
25 | OC(Cn1cncn1)(Cn1cncn1)c1ccc(F)cc1F | inactive | –
26 | CC(C)C(=O)Nc1ccc([N+](=O)[O-])c(C(F)(F)F)c1 | – | 55.2 µM (active)
27 | O=C(NO)C1(NS(=O)(=O)c2ccc(Oc3ccc(F)cc3)cc2)CCOCC1 | – | 38.5 µM (active)
28 | CCCCC(CC)C(=O)OCCOCCOCCOC(=O)C(CC)CCCC (stereo not given) | – | 50 µM (active)
29 | Cc1ncc([C@@H](CCCCCCc2ccc3c(n2)NCCC3)CC(=O)O)cn1 | – | 0.00386 µM (active)
30 | O=S(=O)(O)c1ccc(N=Nc2c(O)ccc3cc(S(=O)(=O)O)ccc23)cc1 | inactive | –
31 | OC[C@H]1O[C@@H]2O[C@H]3[C@H](O)[C@@H](O)[C@@H](O[C@H]4[C@H](O)[C@@H](O)[C@@H](O[C@H]5[C@H](O)[C@@H](O)[C@@H](O[C@H]6[C@H](O)[C@@H](O)[C@@H](O[C@H]7[C@H](O)[C@@H](O)[C@@H](O[C@H]1[C@H](O)[C@H]2O)O[C@@H]7CO)O[C@@H]6CO)O[C@@H]5CO)O[C@@H]4CO)O[C@@H]3CO | inactive | –
32 | CCOC(N)=O | inactive | –
33 | O=S1(=O)CCCO1 | inactive | –
34 | OCC(CO)(CO)CO | inactive | –
35 | NC(=O)N(O)[C@@H]1COc2cc(OCc3ccccc3)ccc21 | inactive | –
36 | O=C(O)[C@H](O)[C@@H](O)C(=O)O | inactive | –
37 | CCCCCCOC(=O)CC(CC(=O)OCCCCCC)(OC(=O)CCC)C(=O)OCCCCCC | inactive | –
38 | COc1cc(C(C)C)c2c(c1)S(=O)(=O)N(COc1cc(=O)n3cccc(OCCN4CCCCC4)c3n1)C2=O | – | 22.3 µM (active)
39 | CCCCCCCCN(C)C | inactive | –
40 | O=C(O)CO | inactive | –
